Compound activity from PubChem BioAssay.
Rows were chosen to be rich in hits. Some 21% of all compounds tested hit in one or more screens of this group.
Pf growth 48h: Primary qHTS for delayed death inhibitors of the malarial parasite plastid, 48 hour incubation; P. falciparum luciferase growth in erythrocytes, 48 h; Potency, µM (top dose mostly 28.7 µM), for the others: top-dose activity change, negative = inhibition, usual class: inhibitors; 5.9% of 310,000 active; further: potency means the concentration at half of the fitted maximal effect; on the % scale 0 is the no-effect control and ±100 the full control effect
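Read-out is firefly luciferase luminescence from an integrated reporter in P. falciparum, so falling signal marks reduced parasite growth. Infected erythrocytes were at 2% hematocrit and 0.1% parasitemia (final) in Albumax-supplemented RPMI 1640.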
HCV inh: qHTS Assay for Inhibitors of Hepatitis C Virus (HCV); Huh7.5.1 HCVcc-Cre infection, luciferase reporter, 44 h; Potency, µM (doses to about 41.8 µM), for the others: at the top dose activity change, negative = inhibition, most hits filed as inhibitors; 3.4% of 340,000 active; AID 651820, 2012; further: potency means the concentration at half of the fitted maximal effect; on the % scale 0 is the no-effect control and ±100 the full control effect
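Antiviral activity was scored by luciferase reporter output from cells infected with HCVcc-Cre (~0.5 moi) in presence of compound, 44 h infection period, cells seeded 1,000/well 4 h prior.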
CHX counter: Cycloheximide Counterscreen for Small Molecule Inhibitors of Shiga Toxin. cell reporter, cycloheximide protein synthesis inhibition counterscreen. max response, %. 12% of 300,000 active; in the data active means max response mostly above about 13%, no sharp cut-off; inactive means mostly below about 14%; further: read at 38.3 µM for the half of the compounds with a filed dose; 0% is about no effect
HCMV inh: qHTS Assay for inhibitors of the human cytomegalovirus (HCMV). activity change, negative = inhibition, % at 57.5 µM. 4.5% of 410,000 active. HFF cells, HCMV-luciferase reporter, 72 h; stronger effect = lower value; in the data active means activity change below about -60%; inconclusive means no clear call, values can overlap the other calls; inactive means above about -39%; further: on the % scale 0 is the no-effect control and ±100 the full control effect
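Two-dose cell screen: HFF monolayers treated with compounds and infected with luciferase-expressing HCMV at 1 PFU/cell, 72 h at 37C, then lysed for luciferase measurement.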
Pf growth 96h: Primary qHTS for delayed death inhibitors of the malarial parasite plastid, 96 hour incubation | P. falciparum luciferase reporter growth, 96 h | Potency, µM (titrated, usually from 28.7 µM), inactives show top-dose activity change, negative = inhibition, usual class: inhibitors | 6.9% of 320,000 active | AID 504834, 2011; further: potency means the concentration at half of the fitted maximal effect; on the % scale 0 is the no-effect control and ±100 the full control effect
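96 h incubation, 37 C, 5% CO2, of luciferase-reporter P. falciparum-infected RBCs (2% hematocrit, 0.05% parasitemia final) with test compounds; endpoint luminescence.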
Shiga toxin inh: A qHTS for Small Molecule Inhibitors of Shiga Toxin; Vero cells, Shiga toxin protein synthesis inhibition reporter; inhibition, % at 38.7 µM; 9.2% of 290,000 active; in the data active means inhibition mostly above about 28%, no sharp cut-off; inactive means mostly below about 43%; further: 0% is about no effect
* marks the source's active call; other numbers are inactive results; i = inactive; ? = inconclusive; nt = not tested or not shown; + = active, no number; [ ] = remark or other dose. Unless noted, the call rests on the fitted dose curve; in most records, active means well fitted inhibition curve with a large enough effect; inconclusive means small, poorly fitted or top-dose-only effect, or another doubt; inactive means no such curve, though single readings can be large or run the other way.

SMILES	Pf growth 48h	HCV inh	CHX counter	HCMV inh	Pf growth 96h	Shiga toxin inh
CCCCCCOc1ccc(N2C(=O)CC(N(CCc3ccc(S(N)(=O)=O)cc3)C(C)=O)C2=O)cc1 (configuration not stated)	?	12.9%	3.0	-37.2	i	-7.0
COC(=O)c1ccc(NC(=O)N2CCN(c3nnc(C)c4c(C)n(-c5ccccc5)nc34)CC2)cc1	nt	nt	nt	-8.4	nt	nt
c1ccc2nc(N3CCOCC3)cnc2c1	nt	-15.5%	17.1*	149.9	?	17.7
CCn1c(C)cc(C=C2C(=O)c3ccccc3C2=O)c1C	-81.2%	?	62.0*	32.2	5.1%	82.2*
CC(C)NC(=O)CSc1nc(-c2cccs2)cc(-c2ccccc2)c1C#N	11.9%	?	-4.6	-4.2	-4.2%	-8.9
CCn1c(SCC(=O)Nc2ccc(C)c(C)c2)nnc1-c1nonc1NC(C)=O	nt	nt	nt	-13.1	nt	nt
CCC(C)NC(=O)c1ccccc1NC(=O)C1COc2ccccc2O1 (configuration not stated)	1.17µM*	22.4µM*	0.6	?	?	-2.7
COc1ccc(OC)c(CNC(=O)c2ccc3c(c2)c(C)c(C)n3Cc2ccc(Cl)cc2)c1	nt	nt	nt	0.0	nt	nt
CSCCC1NC(=O)N(CC(=O)Nc2ccc(-c3ccccc3)cc2)C1=O (configuration not stated)	54.1%	1.4%	20.9*	20.0	57.8%	65.5*
O=C(Nc1nc2ccc(S(=O)(=O)N3CCCC3)cc2s1)c1ccco1	23.4%	43.0%	14.8	82.5	67.8%	-0.7
O=C(Nc1ccccc1F)c1ccc(Cn2cc(Cl)cn2)cc1	44.1%	-8.1%	27.8*	5.1	18.7%	49.7
COC(=O)C1=CN(c2ccc(F)cc2)C=C(C(=O)OC)C1c1cccc([N+](=O)[O-])c1	-19.7%[0.00184 µM]	?	1.6	-17.1	100.5%	4.6
CC(=O)Nc1ccc(SCC(=O)c2cc(C)n(CC(F)(F)F)c2C)cc1	nt	22.0%	34.7*	44.7	229.5%	71.1*
C[C@@H]1C[C@@H]2OC(=O)[C@]3(C)[C@H]2[C@@H](OC3(C)O)[C@]2(C)C(=O)C=C[C@H]12 (some centres not stated)	13.1µM*	-3.7%	31.3*	22.7	?	26.3*
COc1ccc(NC(=O)CN2CCN(S(=O)(=O)c3cccs3)CC2)cc1Cl	?	-6.6%	nt	?	11.7µM*	nt
CC(=O)N1N=C(c2ccc(C)cc2)OC1c1ccc(C(C)C)cc1 (configuration not stated)	90.0%	13.9%	38.3*	133.6	342.2%	163.9*
COc1ccc(NC(=O)c2ccc3c(c2)C(=O)N(CC2CCCO2)C3=O)cc1 (configuration not stated)	12.0%	-0.6%	-1.9	-18.2	?	21.4
COc1ccc(NCc2cc(=O)[nH]c3ccccc23)cc1	3.0%	9.6%	5.0	-25.9	5.0%	-14.3
Cc1ccc(CCNC(=O)c2nnn(-c3cc(C)cc(C)c3)c2N)cc1	?	14.7%	0.6	41.8	4.4%	13.1
O=C(c1c[nH]c2ccccc2c1=O)N1CCCCCC1	-8.9%	22.4%	-5.1	45.5	34.5%	14.1
CCCCOC(=O)c1ccc(NC(C)=O)cc1	49.5%	10.2%	13.4	25.5	?	51.9*
Cc1cc(N2CCOCC2)nc2cc(O)ccc12	107.6%	3.8%	36.9*	50.5	5.1%	54.3*
O=Cc1sc(=O)n(Cc2cccc(C(=O)O)c2)c1Cl	-6.2%	16.9%	-0.7	?	-1.9%	2.4
Cc1cc(C)c(S(=O)(=O)Cc2ccccc2)c(OC(C)C)n1	?	-7.4%	-1.6	19.9	10.4µM*	-3.4
CSc1ccc(Cn2c(C)c(C(=O)NCc3ccc4c(c3)OCCO4)sc2=O)cc1	nt	nt	nt	-74.4*	nt	nt
SMILES	Pf growth 48h	HCV inh	CHX counter	HCMV inh	Pf growth 96h	Shiga toxin inh
Cc1ccc(S(=O)(=O)C2CS(=O)(=O)CC2O)cc1 (configuration not stated)	nt	13.2%	-6.3	-26.4	?	12.1
O=C(NCCC1=CCCCC1)c1ccc(F)cc1	179.3%	1.0%	39.1*	-29.1	-17.6%	+
CCOc1ccc2nc(N3CCC(C(=O)NC4CCCCC4)CC3)sc2c1	17.3%	-6.1%	14.4	-7.0	-11.1%	15.7
CC(C)(C)NC(=O)CSc1nc(Cc2ccccc2)nc2ccccc12	-16.7%	12.6µM*	-5.0	-66.8*	13.1µM*	-0.6
CC1(C)CC(=O)C2=C(C1)O[C@@]1(CCCCN3C(=O)c4ccccc4C3=O)Cc3cc(C#N)ccc3C2O1	1.51µM*	nt	-1.1	nt	49.3%[5.75 µM]	i
C=Cc1cc2c(s1)c1cnn(Cc3ccccc3F)c(=O)c1n2C	nt	nt	-3.6	nt	nt	-5.9
O=C(CSc1nc2c([nH]c3ccccc32)c(=O)n1-c1ccccc1)N1CCCCC1	nt	nt	nt	-26.4	nt	nt
c1cn2cc(CSC3CCCCC3)nc2s1	141.3%	?	42.3*	18.3	nt	95.2*
O=C1N(c2ccccc2C(F)(F)F)O[C@]1(c1ccccc1)C1CCCC1	1.65µM*	-22.2%	nt	-1.8	1.31µM*	nt
Cc1ccccc1C1C=C(c2ccc(Cl)cc2)Nc2nnnn21 (configuration not stated)	nt	nt	nt	-24.2	nt	nt
COc1ccc2c(c1)c1c(c(=O)n(CCc3ccccc3)c(=O)n1Cc1ccc(Cl)cc1)n2C	nt	nt	nt	32.8	nt	nt
O=C(O)c1ccc(N/N=C/c2ccnc3ccccc23)cc1	136.7%	9.8%	40.9*	-21.3	174.6%	90.7*
CCOc1cc(S(=O)(=O)N2CCCC2)ccc1Cl	nt	?	-3.9	-36.4	11.7µM*	-10.4
Cc1ccc(CNC(=O)COC(=O)c2cncc(Br)c2)cc1	?	7.3%	0.9	21.9	2.7%	-5.0
CN1CCN(CCC(=O)N2c3ccccc3Sc3ccc(Cl)cc32)CC1	?	?	-0.7	-34.4	34.8%	-4.3
O=C(c1cc2c(s1)-c1ccccc1OC2)N1CCN(c2ccccc2F)CC1	nt	nt	nt	-4.2	nt	nt
O=C(CSc1n[nH]c(-c2ccccc2)n1)N1CCCC1	53.0%	8.7%	16.3	45.5	0.2%	65.1*
CC1=CC(C)(C)N2C(=O)C3(N=C(N)NC(Nc4ccccc4)=N3)c3cc(C)cc1c32 (configuration not stated)	?	?	-2.1	22.4	-1.2%	-5.3
CNc1sc(C(=O)c2ccc(F)cc2)c(N)c1-c1nc2ccccc2s1	nt	?	28.6*	70.8	-93.9%	38.1
CC1(C)CC2CC(C)(CN2S(=O)(=O)c2ccc(C(=O)Nc3cc(S(=O)(=O)N4CCOCC4)ccc3Cl)cc2)C1 (configuration not stated)	3.7µM*	-28.0%	-2.4	18.5	2.62µM*	17.2
CCOC(=O)N1CCC(NC(=O)c2cc3c(-c4cccc(OC)c4)nn(C)c3s2)CC1	9.28µM*	?	-1.6	-19.8	nt	-8.1
